Assay results from PubChem BioAssay (NCATS).
Results filed as inconclusive are left out. Active and inactive are the calls of the source. The call rests on the fitted dose curve; in most records, active means well fitted curve in the direction sought with a large enough effect; inconclusive means small, poorly fitted or top-dose-only effect, or another doubt; inactive means no such curve, though single readings can be large; an effect the other way counts as inactive or inconclusive.

Tests used:
[1] = MultiTox-Fluor Cytotoxicity Assay - LYMP1-001 - Dead Cells (AID 946)
Summary of the method: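 Seed 2500 LYMP1-001 cells/well, incubate 5 hr at 37 C; add compound, 16 hr at 37 C; add MultiTox-Fluor reagent, 60 min RT; read dead-cell fluorescence Ex/Em=485/520. Normalize to DMSO and 15 uM tetraoctylammonium bromide.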

[2] = MultiTox-Fluor Cytotoxicity Assay - LYMP1-001 - Live Cells (AID 947)
[3] = Cell Viability - LYMP1-002 - Assay at 16 hr (AID 948)
Summary of the method: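 Acute cytotoxicity is scored as a concentration-dependent fall in intracellular ATP in a human lymphoblastoid line (LYMP1-002) after 16 hr compound exposure at 37 C, measured by luciferase luminescence.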

[4] = MultiTox-Fluor Cytotoxicity Assay - LYMP1-002 - Live Cells (AID 955);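 further: cells exposed to compound for 16 hours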
Summary of the method: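 After 16 h compound exposure at 37 C, live LYMP1-002 lymphoblastoid cells (2500/well) were quantified by cleavage of cell-permeant GF-AFC substrate, read at 405/510 nm after 60 min. Concentration-response fitted with Hill equation for AC50.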

[5] = MultiTox-Fluor Cytotoxicity Assay - LYMP1-002 - Dead Cells (AID 960); further: nearly all actives have a fitted effect of over 60% in size
Summary of the method: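 Dead-cell fluorescence (Ex/Em 485/520) after 16 h compound exposure at 37 C of LYMP1-002 lymphoblastoid cells in complete medium; AC50 by Hill equation, with data scaled between DMSO and 15 uM tetraoctylammonium bromide.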

[6] = MultiTox-Fluor Cytotoxicity Assay - LYMP1-003 - Dead Cells (AID 961); further: nearly all actives have a fitted effect of over 70% in size
Summary of the method: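 LYMP1-003 lymphoblastoid, 2500 cells/well, 5 hr settle then 16 hr cpd at 37 C; MultiTox-Fluor reagent 60 min RT; Ex/Em 485/520 dead-cell signal; norm. DMSO = 0%, 15 uM tetraoctylammonium bromide = 100%; Hill AC50.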

[7] = MultiTox-Fluor Cytotoxicity Assay - LYMP1-003 - Live Cells (AID 962);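 further: cells exposed to compound for 16 hours at 37 °C; cytotoxic hits lower the live-cell protease signal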
Summary of the method: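 Live-cell protease activity (GF-AFC substrate, 405/510 nm, 60 min at room temperature) after 16 h, 37 C compound exposure of human lymphoblastoid LYMP1-003 cells; concentration-response fitted to the Hill equation for AC50.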

[8] = Cell Viability - LYMP1-003 - Assay at 24 hr (AID 963)
Summary of the method: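 Concentration-response qHTS: ATP loss measured by CellTiter-Glo luminescence after 24 h compound exposure at 37 C. Cells were LYMP1-003 human lymphoblastoid, 2500 per well. AC50 derived via standard Hill equation modeling.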

[9] = Cell Viability - LYMP1-003 - Assay at 40 hr (AID 964); further: series mostly up to about 92 µM; nearly all actives have a fitted effect of over 60% in size
Summary of the method: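 Viability is taken as cellular ATP, read by CellTiter-Glo luminescence after 40 h of compound exposure at 37 C. Cells: human lymphoblastoid line LYMP1-003 at 2500/well; AC50 values derived by Hill-equation fitting of concentration-response data.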

[10] = Cell Viability - LYMP2-003 (AID 965);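 further: cells exposed to compounds for 24 h before reading; nearly all actives have a fitted effect of over 50% in size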
Summary of the method: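 Acute cytotoxicity is scored as a concentration-dependent drop in intracellular ATP, measured by luciferase luminescence in human lymphoblastoid cells treated for 24 hours at 37 C. AC50 values derive from Hill-equation modelling.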

[11] = Cell Viability - LYMP2-004 (AID 966); further: nearly all actives have a fitted effect of over 65% in size
Summary of the method: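 AC50 values come from Hill modelling of concentration-dependent loss of intracellular ATP, measured by CellTiter-Glo luminescence. Human LYMP2-004 lymphoblastoid cells (2500/well) were exposed to compound for 24 h at 37 C.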

[12] = Cell Viability - LYMP2-009 (AID 968); further: series mostly up to about 92 µM; nearly all actives have a fitted effect of over 55% in size
[13] = Cell Viability - LYMP2-011 (AID 969); further: nearly all actives have a fitted effect of over 60% in size
Summary of the method: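 Cytotoxicity qHTS with ATP content as read-out: lymphoblastoid cells (2500/well) exposed to compound for 24 h at 37 C, then luciferase luminescence measured. Concentration-response data fitted with the standard Hill equation to give AC50.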

[14] = Cell Viability - LYMP2-013 (AID 970); further: series mostly up to about 92 µM; nearly all actives have a fitted effect of over 55% in size
Summary of the method: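 qHTS cytotoxicity: ATP-dependent luminescence (CellTiter-Glo, 30 min room temperature) read after 24 h compound exposure at 37 C of 2500 LYMP2-013 lymphoblastoid cells per well. Concentration-response fitted with Hill equation to give AC50.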

[15] = Cell Viability - LYMP2-015 (AID 971); further: nearly all actives have a fitted effect of over 55% in size
Summary of the method: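 Cytotoxicity readout: decrease in intracellular ATP (CellTiter-Glo luminescence) in 2500 LYMP2-015 lymphoblastoid cells/well after 24 h compound exposure at 37 C. Concentration-response data fitted with the standard Hill equation to give AC50.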

[16] = Cell Viability - LYMP2-017 (AID 972); further: series mostly up to about 92 µM; nearly all actives have a fitted effect of over 55% in size
Summary of the method: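 CellTiter-Glo luminescence (cellular ATP, 30 min RT) measured cytotoxicity after 24 hr compound treatment at 37 C. Cells were a human lymphoblastoid line, LYMP2-017, plated at 2500/well and incubated 5 hr first; concentration-response fitted with Hill equation for AC50.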

[17] = Cell Viability - LYMP2-023 (AID 975)
Summary of the method: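 Intracellular ATP, read by CellTiter-Glo luminescence, reports viability after 24 hr compound exposure at 37 C. 2500 lymphoblastoid cells/well (LYMP2-023) seeded 5 hr beforehand; Hill fits give AC50; positive control tetraoctylammonium bromide.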

[18] = Cell Viability - LYMP2-025 (AID 976); further: series mostly up to about 92 µM
Summary of the method: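 Cytotoxicity read as loss of intracellular ATP (luciferase luminescence) after 24 h compound treatment at 37 C. Uses LYMP2-025 lymphoblastoid cells in 1536-well format; Hill-equation modelling gives AC50; tetraoctylammonium bromide as positive control.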

[19] = Cell Viability - LYMP2-002 (AID 977); further: series mostly up to about 92 µM
Summary of the method: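 In this qHTS viability screen, 2500 human lymphoblastoid cells per well receive compound for 24 hr at 37 C, and luciferase-based ATP luminescence gives the viability signal. Tetraoctylammonium bromide serves as positive control.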

[20] = Cell Viability - LYMP2-006 (AID 978); further: series mostly up to about 92 µM; nearly all actives have a fitted effect of over 60% in size
Summary of the method: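 Concentration-dependent loss of intracellular ATP in a human lymphoblastoid line after 24 hr treatment at 37 C was measured by CellTiter-Glo luminescence, with AC50 values obtained from standard Hill-equation modelling.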

Measured: outcome

C[C@@H]1C[C@H]2[C@@H]3CCC4=CC(=O)C=C[C@]4(C)[C@@]3(F)[C@@H](O)C[C@]2(C)[C@@]1(O)C(=O)CO
inactive: [1] | [2] | [3] | [4] | [5] | [6] | [7] | [8] | [9] | [10] | [11] | [12] | [13] | [14] | [15] | [16] | [17] | [18] | [19] | [20]
